An excerpt weighted towards active compounds, which were near 1.5% of everything screened.
AID504770: growth inhibitors of E. coli YBA685 in a screen for V. cholerae RctB (chromosome II replication) inhibitors. z-score (concentration not given with the values). hit rate 0.27% among 130,000. E. coli YBA685 rctB-dependent plasmid, OD600 growth, 3 h; stronger effect = lower value; in the data active = z-score below about -2, passing the limit was not always enough
MbtI inh: blocks the Mycobacterium tuberculosis siderophore enzyme MbtI; P9WFX0; purified MbtI enzyme, fluorescence intensity read-out; inhibition, % (test concentration not listed); hit rate 0.89% among 100,000; AID 493033; in the data active = inhibition mostly above about 56%, no sharp cut-off; inactive = mostly below about 77%
Polio RdRp inh: inhibitors of poliovirus RNA polymerase binding and polymerization. poliovirus polymerase elongation, fluorescence polarization; stronger effect = lower value. % elongation, % (compound at 16.7 µg/mL). hit rate 0.66% among 150,000. AID 588519; in the data active = % elongation below about 90%
Target sequence (P03300 1749-2209 limits assumed): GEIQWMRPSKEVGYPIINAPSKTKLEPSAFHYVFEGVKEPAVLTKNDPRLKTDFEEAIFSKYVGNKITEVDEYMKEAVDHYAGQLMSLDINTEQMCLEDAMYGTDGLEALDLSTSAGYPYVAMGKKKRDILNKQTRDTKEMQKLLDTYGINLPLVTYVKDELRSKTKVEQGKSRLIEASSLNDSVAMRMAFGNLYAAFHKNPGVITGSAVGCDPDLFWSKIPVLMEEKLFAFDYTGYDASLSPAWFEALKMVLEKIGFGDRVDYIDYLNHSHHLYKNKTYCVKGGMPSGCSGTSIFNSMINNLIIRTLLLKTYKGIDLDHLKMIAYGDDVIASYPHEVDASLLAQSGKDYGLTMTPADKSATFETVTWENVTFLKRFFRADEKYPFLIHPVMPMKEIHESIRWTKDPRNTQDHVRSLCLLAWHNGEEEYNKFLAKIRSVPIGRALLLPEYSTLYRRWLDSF
Mtb MenB inh: Mtb MenB enzyme inhibition. MenB enzyme assay, absorbance read-out. inhibition, % (test concentration not listed). hit rate 0.43% among 100,000; in the data active = inhibition above about 21%, passing the limit was not always enough
* = called active by the depositor; x = no result shown.

SMILES	AID504770	MbtI inh	Polio RdRp inh	Mtb MenB inh
CC(C)(C)NCc1ccc(-c2ccccc2)o1	0.05	8	100	12
COc1ccc(N2C(=O)C3N=NN(CC(=O)NCc4ccccc4)C3C2=O)cc1OC (centres undefined)	0.25	-2	98	8
COc1ccc2nc(C)cc(NCC3CCCO3)c2c1 (centres undefined)	0	101	94	-8
COC(=O)/C=C/C(=O)Nc1ccccc1	-2.2	101*	101	-11
COC(=O)c1cn(CC(=O)NC2CCCCCC2)c2ccccc12	0.65	-1	100	31*
O=C1c2ccccc2C(=O)N1Cn1ncc(Cl)c(Cl)c1=O	-0.65	1	106	-16
CN(CCC(N)=O)Cc1ccccc1	-0.45	-2	101	38*
Nc1nc(SC#CC(F)(F)F)ns1	-4.9*	51	85*	-19
COc1ccc(/C=C/C(=O)Nc2ccccc2)cc1	-0.75	13	101	3
O=C(Sc1ccc(Cl)cc1)c1cnn(-c2ccccc2)c1C(F)(F)F	-0.3	54*	105	-21
CSc1nc2c(=S)[nH]c(=S)[nH]c2s1	-1.1	55*	82*	-95
Cn1nc(-c2ccc(F)cc2)nc2c(=O)n(C)c(=O)nc1-2	-0.5	31	36*	-17
CCN1C(=O)/C(=C/c2ccc(Cl)cc2)NC1=S	-0.2	-144	102	-24
CC1Sc2ccc(C(=O)NCc3ccccn3)cc2NC1=O (centres undefined)	-0.6	87*	87*	-42
COc1cccc(OC)c1C(=O)Nc1nnc(CC(C)(C)C)s1	-0.25	x	71*	-19
COc1ccc(C(=O)Nc2nccs2)cc1OC	0	-4	99	-13
CC(C)COc1ccc(C(=S)N2CCCCC2)cc1	0.85	54*	103	-12
COc1ccc(NC(=O)Cn2cc(C#N)c3ccccc32)cc1	0.15	-11	99	-1
O=C(Cc1ccc(Cl)cc1)Nc1ccc2nn(-c3ccccc3)nc2c1	x	x	107	x
CC(OC(=O)c1cc(S(=O)(=O)N(C)C)ccc1N1CCCC1)C(=O)N1CCc2ccccc21 (centres undefined)	-3*	0	103	-2
CC(C)CN(C(=O)c1ccncc1)c1nc2ccccc2s1	-0.55	71*	87*	-7
OCC#CCSc1nc2ccccc2o1	0.95	3	101	39*
CCN(CC)Cc1cc(Nc2ccnc3cc(Cl)ccc23)ccc1O	x	24	101	-6
CN1CCN(S(=O)(=O)c2ccc3c(c2)C(=NO)c2cc(S(=O)(=O)N4CCN(C)CC4)ccc2-3)CC1	-0.3	-4	99	20
CCCN1C(=O)/C(=C/c2ccc(C)o2)NC1=S	-0.1	63*	101	-74
SMILES	AID504770	MbtI inh	Polio RdRp inh	Mtb MenB inh
O=c1[nH]c(SCc2ccccc2)nc2c1CCCC2	x	x	111	x
CC(=O)n1c2c(c3ccccc31)OC(N)=C(C#N)C2c1ccc(Cl)cc1Cl (centres undefined)	-0.15	11	99	8
COC(=O)c1c(-c2cccs2)csc1NC(=O)c1cc(OC)c(OC)c(OC)c1	x	x	73*	x
CCc1ccc(N2C(=O)CC(Sc3nnc(N)s3)C2=O)cc1 (centres undefined)	0.85	101*	101	4
Cc1nn(-c2ccccc2)nc1CNS(C)(=O)=O	-0.65	11	102	-11
CC(=O)NCCCc1[nH]n(-c2ccccc2)c(=O)c1NC(=O)c1ccccc1	-0.1	21	87*	10
Cc1csc(C(C#N)C(=O)CSc2nnc(NCc3ccccc3)s2)n1 (centres undefined)	-0.1	4	98	0
c1ccc2oc(SCCSc3nc4ccccc4o3)nc2c1	0	x	106	-1
CCCC(=O)c1ccc(N2CCc3ccccc3C2)c(F)c1	2.1	1	x	x
CCCc1cc2ccccc2o1	2.1	1	100	32*
COc1ccc(-c2nc3c(=O)n(C)c(=O)nc-3n(C)n2)cc1OC	-0.25	-3	x	x
CN(C)CCC(=O)c1ccccc1	0.5	22	103	x
Cc1cc(=S)nc(-c2ccccn2)[nH]1	-0.35	81*	155	-40
CCc1ccc(S(=O)(=O)c2nnn3c2nc(NCc2cccc(OC)c2)c2cc(Cl)ccc23)cc1	x	x	89*	x
CN1CCN(C(=O)c2cc3ccccc3nc2Cl)CC1	0.7	x	x	x
CCCCN1COc2c(cc(Cl)c3cccnc23)C1	-5.8*	-119	101	-10
COC(=O)c1ccc(NC(=O)CSc2nnc(-c3ccccc3Cl)n2N)cc1	1.5	52	100	-16
CSc1nsc(SC)c1NC(=O)OCC1CCCO1 (centres undefined)	-0.25	x	88*	2
O=C1CC(Sc2ccccc2)C(=O)N1c1ccccc1 (centres undefined)	0.65	64*	103	2
Cc1cccc(C)c1Nc1c(-c2ccccc2F)nc2cccc(C)n12	x	x	88*	x
c1ccc(CN2CCN(Cc3ccc4c(c3)OCCO4)CC2)cc1	0.25	-2	100	8
O=C(CN1CCN(Cc2ccc3c(c2)OCO3)CC1)N1c2ccccc2CCc2ccccc21	-0.05	-5	98	15
COCc1cc(C)nc2sc(C(=O)Nc3ccc4c(c3)OCO4)c(N)c12	-0.9	-20	102	-34
CC1(C)CSC(=NCc2ccccc2)N1C(=O)Cn1[nH]c(=O)c2ccccc2c1=O	0.3	-13	95	-42
S=C(NCCc1ccccc1)c1ccccc1	-0.35	-10	103	-9
SMILES	AID504770	MbtI inh	Polio RdRp inh	Mtb MenB inh
Cn1cc(NC(=O)NCCc2ccsc2)c2ccccc2c1=O	0.45	-7	57*	-5
N=C(N)SCC(=O)Nc1ccccc1	-0.4	4	100	23*
O=C(O)c1cc2ccccc2nc1Cl	-0.4	17	76*	-6
Cc1ccc2nc(C)cc(C(=O)O)c2c1	-0.4	1	102	33*
COc1ccc(C(=O)NCCn2cc(SCC(=O)Nc3ccccc3)c3ccccc32)cc1	-2.5*	-5	102	-18
CC1CCCCC1NC(=O)COC(=O)c1ccc(Cl)c(S(N)(=O)=O)c1 (centres undefined)	-3*	-3	105	-1
O=C(O)c1cccc2[nH]c(=O)c(=O)[nH]c12	-0.2	112	100	-54
Cc1nn(-c2ccccc2)c2c1CC1(C(=O)NC(=O)c3ccccc31)C1CCCN21 (centres undefined)	1.6	35	83*	11
Cc1ccc(N=Cc2ccco2)c(C)c1	0.1	1	104	-19
CC[n+]1c(C)csc1Nc1c(C)cc(C)cc1C	-0.25	x	x	x
O=C(Cn1cnc2ccccc21)NC1CCCC1	1.1	5	101	33*
Cc1c(C(=O)OCC(=O)c2cc(C)n(NC(=O)c3n[nH]c(=O)c4ccccc34)c2C)oc2ccc(Cl)cc12	0.2	-7	105	-6
NC(=O)n1c(CCC(=O)O)nc2sc3c(c2c1=O)CCC3	0	21	85*	-28
CC1(C)Cc2c(c(N3CCOCC3)nc3sc(-c4ccc(C(=O)NN)o4)c(N)c23)CO1	-0.2	-4	108	-13
Cc1ccc(C)c(C(=O)/C=C/C(=O)O)c1	-0.2	x	102	67*
O=C(N/N=C1/CCS(=O)(=O)c2ccc(F)cc21)c1ccccn1	0	-9	90*	15
CCOC(=O)c1c(-c2cccs2)csc1NC(=O)COC(=O)c1cc2c(s1)CCC2	1	-41	102	-10
O=C(Cn1cnc2ccccc21)Nc1ccccc1	-1.2	-20	102	-16
Nc1ccc2nc(-c3ccccc3)oc2c1	-0.55	115	100	-16

From PubChem
